HEK cytotox = Cytotoxic Profiling in HEK 293 Cell Line of Diverse Libraries Using Quantitative High-Throughput Screening; HEK 293 viability, ATP luminescence (CellTiter-Glo), 48-72 h; Potency, µM (highest dose often 115 µM), inactives show at the top dose activity change, negative = cytotoxicity, usual class: inhibitors; actives 6.6% (n = 94,000); AID 1345083, 2018; also: potency is read from the fitted curve at half-maximal effect; nearly all actives have a fitted effect of over 60% in size
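Pintool-delivered compounds were incubated with HEK 293 cells (250 cells/well) at 37 degree Celsius for 48 or 72 hr. ATP-dependent luminescence (CellTiter-Glo) then reported remaining viable cells.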
FLuc inh = Firefly luciferase inhibition profiling of diverse chemical library using quantitative high-throughput screening. purified P. pyralis luciferase, luminescence, biochemical. Luciferin 4-monooxygenase (Photinus pyralis), P08659. Potency, µM (highest dose often 115 µM), usual class: inhibitors. actives 2.5% (n = 76,000); also: potency is read from the fitted curve at half-maximal effect; nearly all actives have a fitted effect of over 65% in size
Target sequence (P08659 whole entry, looked up): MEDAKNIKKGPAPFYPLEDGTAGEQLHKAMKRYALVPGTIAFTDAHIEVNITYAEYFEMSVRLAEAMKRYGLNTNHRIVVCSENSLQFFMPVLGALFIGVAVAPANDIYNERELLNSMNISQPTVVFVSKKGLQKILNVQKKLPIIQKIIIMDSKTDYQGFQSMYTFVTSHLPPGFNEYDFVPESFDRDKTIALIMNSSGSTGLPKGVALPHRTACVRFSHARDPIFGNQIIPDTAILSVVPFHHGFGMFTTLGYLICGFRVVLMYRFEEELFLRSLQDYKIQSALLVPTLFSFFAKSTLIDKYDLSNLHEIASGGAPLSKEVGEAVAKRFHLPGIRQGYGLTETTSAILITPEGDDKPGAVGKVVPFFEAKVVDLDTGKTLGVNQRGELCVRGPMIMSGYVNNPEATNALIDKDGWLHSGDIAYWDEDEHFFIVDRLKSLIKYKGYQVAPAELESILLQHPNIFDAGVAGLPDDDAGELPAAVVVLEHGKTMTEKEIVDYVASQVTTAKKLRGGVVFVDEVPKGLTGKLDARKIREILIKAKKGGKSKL
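Purified P. pyralis luciferase (10nM final) in 50mM Tris acetate pH 7.5, 10mM Mg acetate, 0.01% Tween-20, 0.05% BSA with 10uM D-luciferin and 10uM ATP. Compounds titrated qHTS. Luminescence imaged on CCD.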
NIH3T3 tox = Cytotoxic Profiling in NIH 3T3 Cell Line of Diverse Libraries Using Quantitative High-Throughput Screening. NIH 3T3 viability, CellTiter-Glo ATP luminescence, 48-72 h. Potency, µM (doses to about 96.7 µM), inactives show at the highest dose activity change, negative = cytotoxicity, actives largely listed as inhibitors. actives 4.3% (n = 94,000); also: potency is read from the fitted curve at half-maximal effect; nearly all actives have a fitted effect of over 55% in size
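ATP-dependent luminescence (CellTiter-Glo) served as the viability signal for NIH 3T3 cells treated with compound for 48 or 72 hr at 37 °C.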
IP6K1 inhibitor = Primary qHTS assay for small molecule inhibitors of Inositol hexaphosphate kinase 1 (IP6K1) | IP6K1 kinase, ADP-Glo luminescence, 2 h; active compounds read low | actives 0.81% (n = 140,000) | Inositol hexakisphosphate kinase 1 (Homo sapiens), Q92551 | activity change, % (series mostly up to about 58 µM); in the data active = activity change below about -25%
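ADP-Glo luminescence measures ADP made by human IP6K1 during a 2 h RT reaction with ATP/IP6 (mix at 1.3 mM/130 uM); top library doses 57.5 and 19.1 uM final.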
SNCA viab count = GF-AFC viability counterscreen for inhibitors of alpha-synuclein gene (SNCA) expression. HEK-293-SNCA-luc viability, GF-AFC fluorescence, 24 h. Potency, µM (titrated, usually from 57.1 µM), inactives show top-dose activity change, negative = cytotoxicity, actives largely listed as cytotoxic. actives 0.12% (n = 150,000). AID 1671193, 2021;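 also: potency is read from the fitted curve at half-maximal effect; 0% = DMSO-treated cells and -100% = medium-only wells without cells; nearly all actives have a fitted effect of over 30% in size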
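HEK-293-SNCA-luc cells (1500/well) plated 24 h, then exposed 24 h to a dilution series; GF-AFC added 30 min at 37C, fluorescence 405/540 nm; normalised to medium-only and DMSO wells, Hill fit.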
SNCA expr inh = Primary qHTS assay for inhibitors of alpha-synuclein gene (SNCA) expression; Potency, µM (series often up to 57.2 µM), for inactives: at the highest dose activity change, negative = inhibition, most hits filed as inhibitors; AID 1671194, 2021; HEK-293 SNCA-luciferase knock-in, luminescence, 24 h; actives 0.17% (n = 140,000);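 also: potency is read from the fitted curve at half-maximal effect; plate controls were DMSO cells for no effect and cell-free wells for full effect; nearly all actives have a fitted effect of over 45% in size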
* marks the source's active call; other numbers are inactive results; i = inactive; ? = inconclusive; nt = not tested or not shown; [ ] = another dose, or the depositor's remark. Only some compounds are listed: those with a hit (about 7.3% of all), similar ones and a draw of the others. Unless noted, calls follow the shape of the dose curve; as a rule, active = well fitted curve in the direction sought with a large enough effect; inconclusive = small, poorly fitted or top-dose-only effect, or another doubt; inactive = no such curve, though single readings can be large; an effect the other way counts as inactive or inconclusive. Unless noted, % is scaled to controls: 0 for no effect and ±100 for the full control effect.

SMILES	HEK cytotox	FLuc inh	NIH3T3 tox	IP6K1 inhibitor	SNCA viab count	SNCA expr inh
CC(C)C(=O)N1CCC2(CC1)OC(=O)N(Cc1ccccc1)C2(C)c1cccnc1 (centres undefined)	-17.3%[172 µM]	i	20µM*	0.4	0.1%[87.6 µM]	-20.7%[87.6 µM]
O=C(c1cc(C2CC2)[nH]n1)N(Cc1ccc2c(c1)OCO2)C1CC1	?	28.2µM*	-32.7%	13.5	-3.8%	68.7%
CCNC(=O)c1coc(COc2ccc3c(c2)C(c2cccc(C)c2)N(C(=O)C2CC2)CC3)n1 (centres undefined)	?	i	?	-6.4	3.2%	?
Cc1cccc(-c2cccc(CN3CCCC(C(=O)N4CCOCC4)C3)c2)c1 (centres undefined)	?	nt	?	-5.4	6.9%	5.5%
O=S(=O)(c1ccccc1)N1CCC(CCc2nc(C3CCOCC3)no2)CC1	?	nt	?	20.6	-2.6%	-10.5%
CN(C)CCN(Cc1ccc(-c2ccc(CNCCc3ccccc3)cc2)cc1)C(=O)CCC1CCCC1	nt	nt	nt	2.6	18.9µM*	nt
Cc1cc2cc(-c3c(C)noc3C)nc(NC3CCN(C)CC3)c2o1	100µM*	i	35.5µM*	2.1	1.7%[87.6 µM]	47.2%[87.6 µM]
CCCn1nccc1C(=O)N1CCCC(c2[nH]ncc2Cc2ccccc2)C1 (centres undefined)	50.1µM*	i	?	22.7	-23.2%	2.4%
O=C1[C@@H]2C[C@@H](CN2C(=O)c2ccc(F)cc2)Oc2ccccc2N1Cc1ccc(OC(F)(F)F)cc1	?	i	?	1.3	-3.9%	-29.2%
COc1ccc(-n2cc(CN3CCC(CO)CC3)c(-c3cccc(F)c3)n2)cc1	?	i	79.4µM*	18.1	-4.4%	1.2%
CC(=O)Nc1ccc(CN2CCC(c3nc4ccc(C)cc4c(=O)[nH]3)CC2)cc1	0.5%	i	1.1%	-1.5	6.2%	5.7%
c1ccc(Oc2cc3c(cn2)NCCN(Cc2ccc4[nH]ccc4c2)C3)cc1	89.1µM*	i	?	-22.3	-6.6%[87.6 µM]	-4.1%[87.6 µM]
CC(c1cccc(-c2nc3c(cc2C(N)=O)CCC3)c1)N1CCCC1 (centres undefined)	i	i	-8.1%	-14.2	-9.4%	-24.3%
Cc1cccc(-c2cccc(CN3CCC(NC(=O)c4ccncc4)CC3)c2)c1	31.6µM*	nt	31.6µM*	-0.4	-0.3%	-16.0%
Cn1ncc2c(C(=O)NCCCNC(=O)OC(C)(C)C)cc(-c3ccc(F)cc3)nc21	?	nt	?	4.7	nt	nt
O=C(NCCc1ccccc1)C1CCCN(C2CCN(Cc3nccs3)CC2)C1 (centres undefined)	-9.5%	i	-19.3%	8.8	5.9%	13.2%
Cc1ccc(N2CCC(NC(=O)Cc3cccc(F)c3)C2=O)cc1 (centres undefined)	25.1µM*	i	31.6µM*	-4.8	-1.8%	?
COC[C@@H]1CN(C(=O)CCc2c(C)n[nH]c2C)C[C@H]1c1ccncc1	-2.1%	i	-1.1%	-10.4	2.4%	1.1%
N#Cc1cccnc1N1CCCC(CO)(CCCc2ccccc2)C1 (centres undefined)	?	i	?	5.0	5.7%	-25.4%
O=C(NC1CCN(c2cc(-c3ccccc3)[nH]n2)CC1)c1ccc2c(c1)OCO2	?	i	?	-7.1	3.6%	101.1%
O=C(NCc1cccs1)C1CCCN1c1nc2ncccc2o1 (centres undefined)	-1.7%[172 µM]	i	-19.4%[138 µM]	-4.6	-3.1%[87.6 µM]	22.8%[87.6 µM]
Cn1ncc2c(C(=O)Nc3cccc(Cl)c3)cc(C(C)(C)C)nc21	63.1µM*	nt	?	-5.8	-11.0%[87.6 µM]	?
O=C(COc1ccccc1)N1CCc2c(n(Cc3cccnc3)n(CCc3ccccc3)c2=O)C1	-31.7%	i	35.5µM*	-5.8	-0.8%	17.4%
COc1ccc2nc3n(c2c1)[C@@H](CNCc1ccc2c(c1)OCO2)COC3	?	i	?	-13.3	-19.0%[87.6 µM]	-21.2%[87.6 µM]

Source: PubChem BioAssay
